Measured values from PubChem BioAssay (Tox21).
Calls of active or inactive are those of the source. Where a call stands in place of a potency, no number is given. The call rests on the fitted dose curve; in most records, active means well fitted curve in the direction sought with a large enough effect in the repeat runs; inconclusive means weak or mixed curves; inactive means flat fitted curve, though single readings scatter. Starred links: 1 amine or outer side, 2 acyl side, 3 side chain; linkers in the order of their positions; H or OH if unused. Positions of bridges follow the written chain, without caps; N, C: chain ends. Non-standard residues stand in square brackets, D forms with d. Residues, ends and D or L forms follow the SMILES beside them. *: point of attachment. X5 = NC1=N[C@@H]([C@H](N[*:1])C(=O)[*:2])C[C@H](O)N1; ΔAla(Z-3-ureido) = NC(=O)N/C=C(\N)C(=O)O; β3hOrn = NCCC[C@H](N)CC(=O)*; Orn = NCCC[C@H](N)C(=O)O; Dap = NC[C@H](N)C(=O)O; Mpa = O=C(O)CCS

test: qHTS assay to test for compound auto fluorescence at 460 nm (blue) in HEK293 cells (AID 720678); conditions: blue autofluorescence 405/460 nm; series mostly up to 46 µM
In short: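 Intrinsic compound fluorescence is recorded in live HEK293 cultures after overnight incubation at 37C, 5% CO2, using excitation 405 nm and emission 460 nm. Values are referenced to triamterene.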

Row | SMILES | Potency
1 | COc1ccc2c(=O)c(C)c(-c3ccccc3)oc2c1CN(C)C | inactive
2 | CCOC(=O)COc1ccc2c(C)c(CCN(CC)CC)c(=O)oc2c1 | inactive
3 | O=C(O)[C@H](CC(=O)N1C[C@H]2CCCC[C@H]2C1)Cc1ccccc1 | inactive
4 | C=C1/C(=C\C=C2/CCC[C@]3(C)[C@@H]([C@H](C)OCCC(C)(C)O)CC[C@@H]23)C[C@@H](O)C[C@@H]1O | inactive
5 | N=C(N)c1ccc(OCCCOc2ccc(C(=N)N)cc2Br)c(Br)c1 | inactive

test: qHTS assay to test for compound auto fluorescence at 590 nm (red) in HEK293 cells (AID 720679); conditions: red autofluorescence 540/590 nm; series mostly up to 46 µM
In short: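 Red autofluorescence, HEK293 cells: 2,000 cells/well; attach 4-5 hr 37C; add 23 nL cpd or DMSO; incubate o/n 37C 5% CO2; read Ex540/Em590; Rose Bengal sodium reference.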

Row | SMILES | Potency
6 | COCC1=C(C(=O)OC(C)OC(=O)OC(C)C)N2C(=O)[C@@H](NC(=O)/C(=N\OC)c3csc(N)n3)[C@H]2SC1 (some centres undefined) | inactive
7 | CO[C@@H]1[C@@H](O[C@@H]2O[C@H](C)[C@@H](O[C@H]3C[C@@](C)(O)[C@@H](OC(=O)CC(C)C)[C@H](C)O3)[C@H](N(C)C)[C@H]2O)[C@@H](CC=O)C[C@@H](C)[C@@H](O)/C=C/C=C/C[C@@H](C)OC(=O)C[C@H]1O | inactive
8 | CC(=O)O[C@H]1C[C@@H]2CC[C@@H]3[C@H](CC[C@@]4(C)[C@H]3C[C@H](N3CC[N+](C)(C)CC3)[C@@H]4OC(C)=O)[C@@]2(C)C[C@@H]1N1CC[N+](C)(C)CC1 | inactive
9 | NCCC[C@H](N)CC(=O)N[C@H]1CNC(=O)[C@H]([C@H]2C[C@H](O)NC(N)=N2)NC(=O)/C(=C/NC(N)=O)NC(=O)[C@H](CO)NC(=O)[C@H](CO)NC1=O (β3hOrn-[Dap]SS[ΔAla(Z-3-ureido)][X5]; lactam 1-C) | inactive
10 | CCOc1ccc(C[C@H]2NC(=O)CCSSC[C@@H](C(=O)N3CCC[C@H]3C(=O)N[C@@H](CCCN)C(=O)NCC(N)=O)NC(=O)[C@H](CC(N)=O)NC(=O)[C@H]([C@@H](C)O)NC(=O)[C@H]([C@@H](C)CC)NC2=O)cc1 ([Mpa][dY](Et)ITNCP[Orn]G-NH2; disulfide 1-6) | inactive
11 | O=P(O)(O)C(O)(Cc1cnc2ccccn12)P(=O)(O)O | inactive
12 | OCC(O)COc1ccc(Cl)cc1 (centres undefined) | inactive
13 | CCCCCCCCCCCCCCCC(=O)OC[C@@H](NC(=O)C(Cl)Cl)[C@H](O)c1ccc([N+](=O)[O-])cc1 | inactive
14 | NC(=O)Oc1ccc(Cc2ccccc2)cc1 | inactive
15 | CCCC(CCC)C(N)=O | inactive
16 | CC1CC(OC(=O)C(O)c2ccccc2)CC(C)(C)C1 (centres undefined) | inactive
17 | OC(CN1CCCCC1)c1cc(-c2ccccc2)on1 (centres undefined) | inactive
18 | CCC(c1ccccc1)c1noc(CCN(CC)CC)n1 (centres undefined) | inactive
19 | O=S(O)CNc1ccc(S(=O)(=O)c2ccc(NCS(=O)O)cc2)cc1 | inactive
20 | C=CCN1CCCC1CNC(=O)c1cc(S(N)(=O)=O)cc(OC)c1OC (centres undefined) | inactive
21 | CCCCCCCCCCCCCCCCCC(=O)OCCO | inactive
22 | CCCCCCCCCCCCCCCCCCCCCC(=O)Nc1ccn([C@@H]2O[C@H](CO)[C@@H](O)[C@@H]2O)c(=O)n1 | inactive
23 | CCCCOC(=O)C(=O)Nc1cccc(-c2nn[nH]n2)c1 | inactive
24 | CCOC(=O)[C@H](CCc1ccccc1)N[C@H]1CCCN2CCC[C@@H](C(=O)O)N2C1=O | inactive
25 | CC(C)CN(C[C@@H](O)[C@H](Cc1ccccc1)NC(=O)O[C@@H]1CCOC1)S(=O)(=O)c1ccc(N)cc1 | inactive

Row | SMILES | Potency
26 | O.O=C([O-])CC([S-])C(=O)[O-].[Au+].[Na+].[Na+] (centres undefined) | inactive
27 | O=P(O)(O)C(Sc1ccc(Cl)cc1)P(=O)(O)O | inactive
28 | O=C(CCCN1CCC(C(=O)c2ccc(F)cc2)CC1)c1ccc(F)cc1 | inactive
29 | C[C@H]1C[C@H]2[C@@H]3CCC4=CC(=O)C=C[C@]4(C)[C@@]3(F)[C@@H](O)C[C@]2(C)[C@@]1(O)C(=O)CCl | inactive
30 | CC#CCC(C)[C@H](O)/C=C/[C@@H]1[C@H]2C/C(=C/CCCC(=O)O)C[C@H]2C[C@H]1O (some centres undefined) | inactive
31 | NCCC[C@H](N)C(=O)O | inactive
32 | CN1[C@@H]2CCC[C@H]1CC(NC(=O)c1nn(C)c3ccccc13)C2 (some centres undefined) | inactive
33 | CS(=O)(=O)NC(=O)CCC/C=C\C[C@H]1C(=O)C[C@@H](O)[C@@H]1/C=C/[C@H](O)COc1ccccc1 | inactive
34 | OC[C@@H](O)C(O)[C@H](O)CO | inactive
35 | N[C@@H](C(=O)N[C@@H]1C(=O)N2C(C(=O)O)=C(CSc3cn[nH]n3)CS[C@H]12)c1ccc(O)cc1 | inactive
36 | CC1(C)S[C@@H]2[C@H](NC(=O)Cc3ccccc3)C(=O)N2[C@H]1C(=O)O | inactive
37 | COC(=O)[C@H]1[C@H]2C[C@@H]3c4[nH]c5cc(OC)ccc5c4CCN3C[C@H]2C[C@@H](OC(=O)/C=C/c2cc(OC)c(OC)c(OC)c2)[C@@H]1OC | inactive
38 | Cn1nnnc1SCC1=C(C(=O)O)N2C(=O)[C@@H](NC(=O)[C@H](OC=O)c3ccccc3)[C@H]2SC1 | inactive
39 | CC(C)(C)CC(=O)OCC(=O)[C@@]12OC(C)(C)O[C@@H]1C[C@H]1[C@@H]3CCC4=CC(=O)C=C[C@]4(C)[C@@]3(F)[C@@H](O)C[C@@]12C | inactive
40 | COc1ccc2c(=O)c(C)c(-c3ccccc3)oc2c1CN(C)C | inactive
41 | CCOC(=O)COc1ccc2c(C)c(CCN(CC)CC)c(=O)oc2c1 | inactive
42 | O=C(O)[C@H](CC(=O)N1C[C@H]2CCCC[C@H]2C1)Cc1ccccc1 | inactive
43 | C=C1/C(=C\C=C2/CCC[C@]3(C)[C@@H]([C@H](C)OCCC(C)(C)O)CC[C@@H]23)C[C@@H](O)C[C@@H]1O | inactive
44 | N=C(N)c1ccc(OCCCOc2ccc(C(=N)N)cc2Br)c(Br)c1 | inactive
